The text below walks through data of PubChem BioAssay (NCATS).

Records with an inconclusive call do not appear. A number with no mark means an inactive call. Calls of active or inactive are those of the source. The call rests on the fitted dose curve; in most records, active means well fitted cell-killing curve with a large enough effect; inconclusive means small, poorly fitted or top-dose-only effect; inactive means flat fitted curve, though single readings scatter.
Further: nearly all actives have a fitted effect of over 35% in size.
Potency means the concentration at half of the fitted maximal effect.

The nature of the first assay: Quantitative highthroughput screen to assess conditional lethalithy of P12 Ichikawa cells grown in Human Plasma-Like Medium with dialyzed fetal bovine serum (HPLM+ds) (AID 1963879). To be noted: ATP luminescence, 48 h; Potency: viability; series mostly up to 45.8 µM; viability: at the top concentration. In short, it runs like this: (§1)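 Each medium arm—HPLM with 10% dialyzed FBS, or RPMI1640 with 5 mM glucose and 10% untreated or dialyzed FBS—was screened against an 11-point, 3-fold compound titration for 48 h at 37 °C, with CellTiter-Glo luminescence as endpoint.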
In the case of `CN1CCN(c2ccc(C(=O)Nc3n[nH]c4ccc(Cc5cc(F)cc(F)c5)cc34)c(NC3CCOCC3)c2)CC1`, the Potency was 23.4 µM (active).
In the case of `Clc1ccc2c(c1)C(N1CCNCC1)=Nc1ccccc1O2`, the “viability” value is 99.7%.
In the case of `CC(C)(C)c1cc(C(C)(C)C)c(NC(=O)c2c[nH]c3ccccc3c2=O)cc1O`, the “viability” value is 104%.
For the molecule `C=CC(=O)Nc1ccc2ncnc(Nc3ccc(OCc4cccc(F)c4)c(Cl)c3)c2c1`, the Potency is 7.43 µM (active).
Regarding `CCCc1cc(C(N)=S)ccn1`, the “viability” value is 98.9%.
In the case of `CC(=O)Nc1ccc([C@H](C)C(=O)Nc2ncc(C(C)C)s2)cc1`, the Potency was 11.8 µM (active).
On the same count and under the same terms, the value for `CC(C)C[C@H](NC(=O)CNC(=O)c1cc(Cl)ccc1Cl)B1OC(=O)CC(CC(=O)O)(C(=O)O)O1` (stereo not given in full) was 0.332 µM (active); that for `COc1ccc(-n2nc(C(N)=O)c3c2C(=O)N(c2ccc(N4CCCCC4=O)cc2)CC3)cc1` was 2.64 µM (active).
`O=C(O)CCNC(=O)c1ccc(N=Nc2ccc(O)c(C(=O)O)c2)cc1`: the “viability” value is 103%.
The same measure, in the same setting: then `CC(=O)CC(c1ccccc1)c1c(O)c2ccccc2oc1=O` (stereo not given), with 106%.
For `CON(C)C(=O)N1N=C(c2cc(F)ccc2F)S[C@@]1(CCCN)c1ccccc1`, the Potency was 0.0263 µM (active).

The nature of a further assay: Quantitative highthroughput screen to assess conditional lethalithy of P12 Ichikawa cells grown in RPMI1640 with dialyzed fetal bovine serum (RPMI+ds) (AID 1963880).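 On viability: 100% = DMSO wells and 0% = empty wells on each plate.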 To be noted: ATP luminescence, 48 h; Potency: P12-Ichikawa viability; series mostly up to 45.8 µM; viability: at the top concentration. In short, it runs like this: as §1
Consider `CN1CCN(c2ccc(C(=O)Nc3n[nH]c4ccc(Cc5cc(F)cc(F)c5)cc34)c(NC3CCOCC3)c2)CC1`, for which the Potency is 18.6 µM (active).
With `Clc1ccc2c(c1)C(N1CCNCC1)=Nc1ccccc1O2`, the “viability” value is 99.1%.
On to `Fc1ccc(CNc2ncnc3ccc(F)cc23)cc1`, for which the Potency was 11.8 µM (active).
As to `CC(C)(C)c1cc(C(C)(C)C)c(NC(=O)c2c[nH]c3ccccc3c2=O)cc1O`, the “viability” value is 95.9%.
Still for that read-out and setting: then `COc1ccc(-c2oc3c(CC=C(C)C)c(O)cc(O)c3c(=O)c2O)cc1`, with 99.6%.
Regarding `C=CC(=O)Nc1ccc2ncnc(Nc3ccc(OCc4cccc(F)c4)c(Cl)c3)c2c1`, the Potency is 7.43 µM (active).
In the case of `CCCc1cc(C(N)=S)ccn1`, the “viability” value was 99.6%.
In the case of `CC(=O)Nc1ccc([C@H](C)C(=O)Nc2ncc(C(C)C)s2)cc1`, the Potency is 10.5 µM (active).
As for `CC(C)C[C@H](NC(=O)CNC(=O)c1cc(Cl)ccc1Cl)B1OC(=O)CC(CC(=O)O)(C(=O)O)O1` (stereo not given in full), the Potency is 0.296 µM (active).
On to `C[C@H]1COC2=C1C(=O)C(=O)c1c2ccc2c1CCCC2(C)C`, for which the “viability” value is 84.7%.
For the molecule `CC(=O)NC(C)c1ccc(Oc2ccc(OC(C)C)cc2)cc1` (stereo not given), the “viability” value was 103%.
For the molecule `COc1c2occc2cc2ccc(=O)oc12`, the Potency was 7.43 µM (active).
Same read-out and setting: the value for `COc1ccc(-n2nc(C(N)=O)c3c2C(=O)N(c2ccc(N4CCCCC4=O)cc2)CC3)cc1` was 2.96 µM (active).
For the molecule `O=C(O)CCCCCC(=O)NN=C1CCCC1`, the “viability” value was 103%.
Same read-out and setting: the value for `O=C(O)CCNC(=O)c1ccc(N=Nc2ccc(O)c(C(=O)O)c2)cc1` was 104%.
As to `CNC(=O)[C@H](Cc1ccccc1)NC(=O)[C@H](CC(C)C)[C@H](CSc1cccs1)C(=O)NO`, the Potency was 11.8 µM (active).
Turning to `CC(=O)CC(c1ccccc1)c1c(O)c2ccccc2oc1=O` (stereo not given), the “viability” value was 107%.
Same read-out and setting: then `CCc1ccc(C(=O)Nc2cc(CN3CCN(C)CC3)cc(C(F)(F)F)c2)cc1C#Cc1cnc2ccnn2c1`, with 79.3%.
On to `CON(C)C(=O)N1N=C(c2cc(F)ccc2F)S[C@@]1(CCCN)c1ccccc1`, for which the Potency was 0.0331 µM (active).

A short description of another assay: Quantitative highthroughput screen to assess conditional lethalithy of P12 Ichikawa cells grown in RPMI1640 with untreated serum (RPMI+s) (AID 1963881).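 On viability: 100% = DMSO wells and 0% = empty wells without cells.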 Particulars: ATP luminescence, 48 h; Potency: viability; series mostly up to 45.8 µM; viability: at the top concentration. In a few lines:
as §1
In the case of `CN1CCN(c2ccc(C(=O)Nc3n[nH]c4ccc(Cc5cc(F)cc(F)c5)cc34)c(NC3CCOCC3)c2)CC1`, the Potency is 23.4 µM (active).
Still for that read-out and setting: the value for `O=C(O)c1ccc2c(c1)nc(Nc1cccc(Cl)c1)c1ccncc12` was 4.69 µM (active).
Take `Clc1ccc2c(c1)C(N1CCNCC1)=Nc1ccccc1O2`: the “viability” value is 96.6%.
In the case of `CC(C)(C)c1cc(C(C)(C)C)c(NC(=O)c2c[nH]c3ccccc3c2=O)cc1O`, the “viability” value was 97.6%.
As to `Cc1ccc(F)c(NC(=O)Nc2ccc(-c3cccc4[nH]nc(N)c34)cc2)c1`, the “viability” value was 80.9%.
Turning to `COCCCOc1cc(C[C@@H](C[C@H](N)[C@@H](O)C[C@H](C(=O)NCC(C)(C)C(N)=O)C(C)C)C(C)C)ccc1OC`, the “viability” value is 78.7%.
On to `C=CC(=O)Nc1ccc2ncnc(Nc3ccc(OCc4cccc(F)c4)c(Cl)c3)c2c1`, for which the Potency is 7.43 µM (active).
As for `O=c1c(O)c(-c2ccc(O)c(O)c2)oc2cc(O)cc(O)c12`, the “viability” value is 79.9%.
Same read-out and setting: then `CCCc1cc(C(N)=S)ccn1`, with 102%.
For `CC(=O)Nc1ccc([C@H](C)C(=O)Nc2ncc(C(C)C)s2)cc1`, the Potency was 11.8 µM (active).
As to `CC(C)C[C@H](NC(=O)CNC(=O)c1cc(Cl)ccc1Cl)B1OC(=O)CC(CC(=O)O)(C(=O)O)O1` (stereo not given in full), the Potency is 0.296 µM (active).
Take `C[C@H]1COC2=C1C(=O)C(=O)c1c2ccc2c1CCCC2(C)C`: the “viability” value was 87.5%.
`COc1ccc(-n2nc(C(N)=O)c3c2C(=O)N(c2ccc(N4CCCCC4=O)cc2)CC3)cc1`: the Potency is 2.64 µM (active).
Still for that read-out and setting: then `Cc1cc2c(F)c(Oc3ncnn4cc(OC[C@@H](C)O)c(C)c34)ccc2[nH]1`, with 18.7 µM (active).
Consider `O=C(O)CCNC(=O)c1ccc(N=Nc2ccc(O)c(C(=O)O)c2)cc1`, for which the “viability” value is 101%.
Take `CNC(=O)[C@H](Cc1ccccc1)NC(=O)[C@H](CC(C)C)[C@H](CSc1cccs1)C(=O)NO`: the Potency was 9.35 µM (active).
Still for that read-out and setting: then `Cc1nc(Nc2n[nH]c3c2CN(C(=O)N[C@H](CN(C)C)c2ccccc2)C3(C)C)c2sccc2n1`, with 1.66 µM (active).
Turning to `CC(=O)CC(c1ccccc1)c1c(O)c2ccccc2oc1=O` (stereo not given), the “viability” value is 98.1%.
Regarding `CON(C)C(=O)N1N=C(c2cc(F)ccc2F)S[C@@]1(CCCN)c1ccccc1`, the Potency is 0.0209 µM (active).
For the molecule `N#CC1(c2ccc(NC(=O)c3cccnc3NCc3ccncc3)cc2)CCCC1`, the “viability” value is 101%.
